# According to PubChem BioAssay AID504652 (National Center for Advancing Translational Sciences (NCATS), 2011):
# Hit rate of the full screen: of about 360,000 compounds, about 11,000 (3.1%) were called active. This is one part of a sample in which actives are shown more often than they occur. Cut-off read from the data, not from the text of the source: active = activity change below about -30%; inactive = the rest.
# Biological target: D(1A) dopamine receptor (Homo sapiens) (UniProt P21728)
# Assay: Antagonist of Human D 1 Dopamine Receptor: qHTS
# Settings: HEK293 TREx D1 cells, calcium flux, dopamine EC80; at 10 µM; hits give low values
# Outline: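 HEK293 T-REx cells expressing inducible, force-coupled D1 receptor; no-wash Ca dye, 30–90 min RT. Cmpd → 180 s read at 1 Hz → EC80 DA → 180 s read.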
# % is set by controls: 0 for no effect and ±100 for the full control effect.
# Chain of D(1A) dopamine receptor (Homo sapiens) (P21728 whole entry, looked up): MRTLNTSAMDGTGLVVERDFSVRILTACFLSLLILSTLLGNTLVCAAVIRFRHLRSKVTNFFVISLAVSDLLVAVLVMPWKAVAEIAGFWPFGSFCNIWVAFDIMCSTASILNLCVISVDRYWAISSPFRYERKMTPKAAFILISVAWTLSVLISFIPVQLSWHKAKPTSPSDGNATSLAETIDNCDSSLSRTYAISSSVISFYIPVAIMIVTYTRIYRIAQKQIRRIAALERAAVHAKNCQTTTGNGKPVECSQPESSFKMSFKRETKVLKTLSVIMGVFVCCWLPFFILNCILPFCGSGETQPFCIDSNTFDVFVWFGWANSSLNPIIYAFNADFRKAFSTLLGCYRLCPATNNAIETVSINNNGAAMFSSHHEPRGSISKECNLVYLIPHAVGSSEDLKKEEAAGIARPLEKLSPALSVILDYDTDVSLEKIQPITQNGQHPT
row,Compound,"activity change, negative = inhibition"
1,CCOc1cc(C(=S)N2CCOCC2)ccc1O,-0.874% (inactive)
2,Fc1ccc2[nH]c3c(N4CCN(Cc5ccc6c(c5)OCO6)CC4)ncnc3c2c1,-7.57% (inactive)
3,O=C(Nc1ccc(S(=O)(=O)N2CCC(c3nc4ccccc4s3)CC2)cc1)c1ccccc1F,11% (inactive)
4,COc1cccc(/C=C2\Sc3ccc(C(=O)NCC4CCCO4)cc3N(C)C2=O)c1 (configuration not stated),-38% (active)
5,O=C(NCc1ccc(Cl)cc1)c1ccc2c(c1)nnn2C1CCCC1,-8.94% (inactive)
6,CC(=O)N[C@@H](C)C(=O)N1CCC(n2nccc2NC(=O)CCCc2ccccc2)CC1,-35.7% (active)
7,Cc1ccccc1CS(=O)(=O)CC1Nc2ccc(C(=O)NCc3ccc(Cl)cc3)cc2NC1=O (configuration not stated),-8.08% (inactive)
8,O=C(NCc1ccco1)c1ccc([N+](=O)[O-])cc1Cl,-6.24% (inactive)
9,Cc1cccc(N2CCN(C(=O)c3cc4c(=O)oc5ccccc5c4s3)CC2C)c1 (configuration not stated),-15.4% (inactive)
10,COc1cc(NC(=S)NCc2ccco2)c(OC)cc1Cl,-9.33% (inactive)
11,CC1=CC(=C(C#N)c2nc3ccccc3s2)C=C(C)N1c1ccc(F)cc1F,-3.42% (inactive)
12,CCC1(C)Cc2c(sc3[nH]c(=S)n(Cc4ccccc4)c(=O)c23)CO1 (configuration not stated),-1.45% (inactive)
13,C=C(C)CNc1cc(S(=O)(=O)N2CCOCC2)ccc1Oc1ccccc1,-20.5% (inactive)
14,CNc1ccc(-c2nc(-c3ccco3)no2)cc1[N+](=O)[O-],-31.8% (active)
15,CCOC(=O)C1CCN(C(=O)c2cccc(S(=O)(=O)N(CC)c3ccccc3)c2)CC1,-4.11% (inactive)
16,Cc1oc2c(c1C(=O)Nc1ccc(F)c(F)c1)C1=NCCN1C=N2,-2.12% (inactive)
17,Cc1ccc(C(=O)c2ccc(N3CCN(C)CC3)c([N+](=O)[O-])c2)cc1,-41.9% (active)
18,CCc1nc2ccc(C(=O)N3CCN(c4cc(Cl)ccc4C)CC3)cc2nc1CC,4.25% (inactive)
19,CCCC12CN3CC(C)(CN(C1)C3c1ccccc1Cl)C2=O (configuration not stated),-3.8% (inactive)

row,Compound,"activity change, negative = inhibition"
1,CC(NC(=O)Nc1ccccc1)c1ccccc1 (configuration not stated),5.33% (inactive)
2,CCn1c(Cc2ccc(OC)cc2)nnc1SCC(=O)Nc1ccc(N2CCOCC2)cc1,0.621% (inactive)
3,O=C(NC1CCN(Cc2ccccc2)CC1)c1ccc(Cn2c(=O)c3ccccc3n(Cc3cccc(F)c3)c2=O)cc1,2.59% (inactive)
4,COc1cc(CNCCSc2nnnn2C)ccc1OCc1ccc(Cl)cc1Cl,0.753% (inactive)
5,CCOC(=O)c1ccc(NC(=O)Cn2cc(S(=O)(=O)Cc3ccccc3F)c3ccccc32)cc1,16.6% (inactive)
6,CC(Nc1ccc(-c2nc(-c3ccco3)no2)cc1[N+](=O)[O-])c1ccccc1 (configuration not stated),-5.4% (inactive)
7,O=C(NCc1ccco1)c1nn2cccnc2c1Cl,15.7% (inactive)
8,C#CCOCCOCCOCCNc1nc(N2CCN(C(=O)[C@H](CCC(=O)O)n3cc(C(N)CO)nn3)CC2)nc(N2CCN(C(=O)[C@H](CCCCN)n3cc(C(N)CC(C)C)nn3)CC2)n1 (some centres not stated),-32.3% (active)
9,O=[N+]([O-])c1cc(-c2nc(-c3ccccc3)no2)ccc1NCc1ccco1,-9.94% (inactive)
10,NC(=O)C1(C(N)=O)OC1c1ccc(Cl)cc1Cl (configuration not stated),-18.1% (inactive)
11,C1=C(CCNc2ncnc3c2cnn3-c2ccccc2)CCCC1,-10.6% (inactive)
12,COc1ccc2c(c1)Cc1sc(NC(=O)c3ccccc3Br)nc1-2,6.21% (inactive)
13,COCCCNC(=S)N1CCCC(c2nc3cc(C)c(C)cc3[nH]2)C1 (configuration not stated),-12% (inactive)
14,CCN(Cc1ccccc1)S(=O)(=O)c1cc(C(=O)O)ccc1OC,27.7% (inactive)
15,Cn1ncc(N2CCN(S(=O)(=O)c3ccc(Br)cc3)CC2)c(Cl)c1=O,-30.4% (active)
16,CC(C)C(=O)Nc1cccc(C(=O)Nc2ccc3c(c2)OCO3)c1,-43.1% (active)
17,COc1ccc(/C(N)=N/OC(=O)Cc2ccccc2)cc1,3.45% (inactive)
18,CCN(CC)CCn1c(N)c(S(=O)(=O)c2ccccc2)c2nc3ccccc3nc21,-52.8% (active)
19,O=S(=O)(c1ccc(Br)cc1)c1nnn2c1nc(NC1CCCCCC1)c1sccc12,4.84% (inactive)

row,Compound,"activity change, negative = inhibition"
1,COc1ccc(OCCNC(=O)c2cc(C3CC3)nc3c2cnn3C(C)C)cc1,-8.1% (inactive)
2,COc1ccc(CCNc2nc3c(-c4cccc(F)c4)nnn3c3ccccc23)cc1OC,1.83% (inactive)
3,Cc1ccc(C)c(N2CCN(C(=O)CCc3c(C)nc4c(c3C)c(=O)n(C)c(=O)n4C)CC2)c1,7.99% (inactive)
4,COc1cc(NC(=O)Cn2c(=O)n(Cc3ccco3)c(=O)c3oc4ccccc4c32)cc(OC)c1,8.05% (inactive)
5,Cc1ccccc1Nc1nc(N)nc(COC(=O)CCC(=O)c2ccc(F)cc2)n1,-23.2% (inactive)
6,CCCc1cc(C(=O)Nc2ccc(Cl)cn2)cs1,11% (inactive)
7,Cc1nc2ccc(C(=O)N(C)CC3CCCN(CCc4ccc(Cl)cc4)C3)cc2[nH]1 (configuration not stated),-13.3% (inactive)
8,Cc1cc(C)cc(NC(=O)CCCc2nc(-c3ccccc3Cl)no2)c1,5.87% (inactive)
9,O=S(=O)(NCCc1ccc(F)cc1)c1cccc2cccnc12,-44.7% (active)
10,CN(C)c1ccc(-n2cccc2/C=N/n2cnnc2)cc1,10% (inactive)
11,O=S(=O)(Oc1ccccc1C(=S)N1CCOCC1)c1ccc(Cl)cc1,-1.41% (inactive)
12,CC(C)(C)OC(=O)N1CCC(c2c(C(=O)Nc3ccc4c(c3)OCO4)cnn2-c2ccccc2)CC1,1.48% (inactive)
13,O=C(CSc1ccccc1)Nc1cccc(S(=O)(=O)N2CCCCC2)c1,-39.5% (active)
14,COc1cc(Br)cc2cc(S(=O)(=O)c3ccccc3)c(=O)oc12,-1.47% (inactive)
15,CC(C)(C)NC(=O)NC(=O)COC(=O)Cc1ccc(Cl)cc1Cl,-36.3% (active)
16,Cn1c(=O)sc2cc(NS(=O)(=O)c3ccc(C(C)(C)C)cc3)ccc21,6.14% (inactive)
17,CC(C)(C)c1ccc(C(CC(=O)O)NS(=O)(=O)Cc2ccccc2)cc1 (configuration not stated),-2.49% (inactive)
18,O=C(C1CCCN(S(=O)(=O)c2ccccc2)C1)N1CCN(c2ccc(F)cc2)CC1 (configuration not stated),-43.7% (active)
19,CCN1CCN(CC(=O)Nc2sc3c(c2C#N)CCC3)CC1,-11.5% (inactive)
